# Results published in PubChem BioAssay (Tox21).
# Several values for one entry are separate records, joined by “and”; a condition that tells them apart may be missing. Identical values can stand only once. Activity calls are given as the source filed them. A call without a number means that no potency is given here. Unless noted, calls follow the shape of the dose curve; as a rule, active = well fitted curve in the direction sought with a large enough effect in the repeat runs; inconclusive = weak or mixed curves; inactive = flat fitted curve, though single readings scatter.
# Assays:
# [1] = qHTS assay to test for compound auto fluorescence at 535 nm (green) in HEK293 cells (AID 720680)
# [2] = qHTS assay to test for compound auto fluorescence at 460 nm (blue) in HEK293 cell free culture (AID 720681); also: potency is read from the fitted curve at half-maximal effect
# Method in brief: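 Test compounds were pinned into cell-free culture medium (DMEM with 10% FBS) and fluorescence was read directly at Ex/Em 405/460 nm. Signals were expressed as fluorescence equivalents of triamterene, with DMSO vehicle as control.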
# [3] = qHTS assay to test for compound auto fluorescence at 535 nm (green) in HEK293 cell free culture (AID 720682)
# Method in brief: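 Green-channel intensity (Ex/Em 485/535 nm) was recorded from compound-treated wells containing only DMEM with 10% FBS. Fluorescein provided the equivalency standard.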
# [4] = qHTS assay to test for compound auto fluorescence at 590 nm (red) in HEK293 cell free culture (AID 720683)
# Method in brief: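 Tox21 10K library compounds were pinned into cell-free DMEM with 10% FBS and fluorescence was read at excitation 540 nm. Activity is expressed as Rose Bengal sodium equivalency.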
# [5] = qHTS assay to test for compound auto fluorescence at 590 nm (red) in HepG2 cell free culture (AID 720684)
# Method in brief: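 Ex 540 / Em 590 nm read of compound in cell-free MEM (10% FBS). Rose Bengal sodium reference.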
# [6] = qHTS assay to test for compound auto fluorescence at 460 nm (blue) in HepG2 cell free culture (AID 720685)
# Method in brief: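 Cell-free plates of MEM plus 10% FBS received 23 nL compound or DMSO vehicle; blue-channel (405/460 nm) intensity scored against triamterene as reference fluorophore.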
# [7] = qHTS assay to test for compound auto fluorescence at 460 nm (blue) in HepG2 cells (AID 720687)
# Method in brief: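 Cells (2,000/well in MEM with 10% FBS) attached overnight at 37 C, then were exposed to compound or DMSO for 1 hr at 37 C, 5% CO2. Fluorescence read at Ex/Em 405/460 nm, expressed as triamterene-equivalent signal.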
# [8] = molecular target: Glucocorticoid receptor (Homo sapiens) (UniProt P04150); assay: qHTS assay to identify small molecule agonists of the glucocorticoid receptor (GR) signaling pathway (AID 720691; active = well fitted activation curve with a large enough effect in the signal ratio in the repeat runs, not every such curve was filed as active; inconclusive = weak or mixed curves, or effect the other way; inactive = no such curve, though single readings can be large or run the other way; the % refers to the signal ratio; also: potency is read from the fitted curve at half-maximal effect); details: GR-bla HeLa, beta-lactamase reporter ratio, 18 h; activation: at 62.4 µM (top of the series)
# Method in brief: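 Agonist-mode qHTS in HeLa cells stably expressing a glucocorticoid-response-element beta-lactamase reporter. Fluorescence intensity read with FRET substrate (2 h, room temperature) after 18 h compound treatment at 37 C.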
# [9] = molecular target: Glucocorticoid receptor (Homo sapiens) (UniProt P04150); assay: qHTS assay to identify small molecule antagonists of the glucocorticoid receptor (GR) signaling pathway (AID 720692; active = well fitted inhibition curve with a large enough effect in the signal ratio in the repeat runs, not every such curve was filed as active; inconclusive = weak or mixed curves, or effect the other way; inactive = no such curve, though single readings can be large or run the other way; the % refers to the signal ratio; also: potency is read from the fitted curve at half-maximal effect)
# Method in brief: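 Inhibition of dexamethasone-driven (5 nM final) beta-lactamase expression was measured in GRE-reporter HeLa cells over 18 h at 37C. Fluorescence was read after 2 h with the B/G FRET substrate at room temperature.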
# [10] = qHTS assay to test for compound auto fluorescence at 535 nm (green) in HepG2 cell free culture (AID 720686)
# Glucocorticoid receptor (Homo sapiens), sequence (P04150 whole entry, looked up): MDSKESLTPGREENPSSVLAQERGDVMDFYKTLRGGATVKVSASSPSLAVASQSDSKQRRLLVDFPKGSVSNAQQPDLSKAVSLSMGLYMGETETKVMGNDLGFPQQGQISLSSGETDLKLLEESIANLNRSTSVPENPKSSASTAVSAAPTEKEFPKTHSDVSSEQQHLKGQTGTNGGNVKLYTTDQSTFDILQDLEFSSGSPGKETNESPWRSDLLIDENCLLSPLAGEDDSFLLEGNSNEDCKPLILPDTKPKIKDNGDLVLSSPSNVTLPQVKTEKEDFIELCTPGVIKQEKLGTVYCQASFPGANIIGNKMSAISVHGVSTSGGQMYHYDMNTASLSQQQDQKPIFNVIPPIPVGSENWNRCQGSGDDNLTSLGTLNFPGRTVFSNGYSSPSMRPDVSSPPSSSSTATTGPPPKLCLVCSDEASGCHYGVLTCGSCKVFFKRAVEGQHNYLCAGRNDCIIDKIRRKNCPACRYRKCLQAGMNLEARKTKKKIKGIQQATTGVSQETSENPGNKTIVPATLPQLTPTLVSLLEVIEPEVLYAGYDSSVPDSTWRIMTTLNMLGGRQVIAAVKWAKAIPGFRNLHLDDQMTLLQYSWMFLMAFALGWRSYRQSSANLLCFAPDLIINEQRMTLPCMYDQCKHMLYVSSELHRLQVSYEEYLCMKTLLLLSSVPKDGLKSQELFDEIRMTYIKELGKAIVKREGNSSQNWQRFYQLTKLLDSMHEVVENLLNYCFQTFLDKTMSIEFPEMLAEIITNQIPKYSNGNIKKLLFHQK
Compound,Potency [1],Potency [2],Potency [3],Potency [4],Potency [5],outcome [6],outcome [7],Potency [8],Potency [9],Potency [10]
Cc1nc(NS(=O)(=O)c2ccc(N)cc2)nc(C)c1Br,inactive,inactive,inactive,inactive,inactive,inactive,inactive,inactive,inactive,–
C=C[C@]1(C)C[C@@H](OC(=O)CSCCN(CC)CC)[C@]2(C)[C@H](C)CC[C@]3(CCC(=O)[C@H]32)[C@@H](C)[C@@H]1O,inactive,inactive,inactive,inactive,inactive,inactive,inactive,–,inactive,inactive
CN(C)C=Nc1c(I)cc(I)c(CCC(=O)O)c1I,inactive,inactive,inactive,inactive,inactive,inactive,inactive,–,–,–
CCCC(=O)O[C@]1(C(=O)COC(C)=O)CC[C@H]2[C@@H]3C[C@H](F)C4=CC(=O)C=C[C@]4(C)[C@@]3(F)[C@@H](O)C[C@@]21C,inactive,inactive,inactive,inactive,inactive,inactive,inactive,4.3 nM [inconclusive] (active),–,–
CCNC(=O)[C@@H]1CCCN1C(=O)[C@H](CCCN=C(N)N)NC(=O)[C@H](CC(C)C)NC(=O)[C@@H](CC(C)C)NC(=O)[C@H](Cc1ccc(O)cc1)NC(=O)[C@H](CO)NC(=O)[C@H](Cc1c[nH]c2ccccc12)NC(=O)[C@H](Cc1cnc[nH]1)NC(=O)[C@@H]1CCC(=O)N1,inactive,inactive,inactive,inactive,inactive,inactive,inactive,inactive,inactive,–
CC(C)(C)CC(=O)OCC(=O)[C@@]12OC(C)(C)O[C@@H]1C[C@H]1[C@@H]3CCC4=CC(=O)C=C[C@]4(C)[C@@]3(F)[C@@H](O)C[C@@]12C,inactive,inactive,inactive,inactive,inactive,inactive,inactive,–,–,–
CC[C@H](C)[C@@H]1NC(=O)[C@H](Cc2ccc(O)cc2)NC(=O)[C@@H](N)CSSC[C@@H](C(=O)N2CCC[C@H]2C(=O)N[C@@H](CC(C)C)C(=O)NCC(N)=O)NC(=O)[C@H](CC(N)=O)NC(=O)[C@H](CCC(N)=O)NC1=O,inactive,inactive,inactive,inactive,inactive,inactive,inactive,–,inactive,inactive
CC(O)[C@H]1CC[C@H]2[C@@H]3CC[C@@H]4C[C@@H](O)CC[C@]4(C)[C@H]3CC[C@]12C (stereo partly drawn),inactive,inactive,inactive,inactive,inactive,inactive,inactive,–,–,–
CC(=O)[C@]1(O)Cc2c(O)c3c(c(O)c2[C@@H](O[C@H]2C[C@H](N)[C@H](O)[C@H](C)O2)C1)C(=O)c1c(O)cccc1C3=O,inactive,inactive,inactive,inactive,inactive,inactive,inactive,10.7 µM [inconclusive] (active) and 23.9 µM [inconclusive] (active),–,–
O=C(Cn1c(=O)sc2ccc(Cl)cc21)N1CCN(CCO)CC1,inactive,inactive,inactive,inactive,inactive,inactive,inactive,inactive,inactive,–
N#CC(c1ccc(Cl)cc1)c1c(Cl)cc(-n2ncc(=O)[nH]c2=O)cc1Cl (stereo not drawn),inactive,inactive,inactive,inactive,inactive,inactive,inactive,–,23.9 µM (active),inactive
CCCCCCCCCCCCCCCC(=O)OC[C@@H](NC(=O)C(Cl)Cl)[C@H](O)c1ccc([N+](=O)[O-])cc1,inactive,inactive,inactive,–,inactive,inactive,inactive,–,–,inactive
CC(=O)[C@@]1(O)CC[C@H]2[C@@H]3C=C(Cl)C4=CC(=O)[C@@H]5C[C@@H]5[C@]4(C)[C@H]3CC[C@@]21C,inactive,inactive,inactive,–,inactive,inactive,inactive,inactive,–,inactive
CCN(CC)CCOC(=O)c1cccnc1,inactive,inactive,inactive,–,inactive,inactive,inactive,inactive,–,inactive
CCCC(=O)Nc1c(I)cc(I)c(CC(CC)C(=O)O)c1I (stereo not drawn),inactive,inactive,inactive,–,inactive,inactive,inactive,inactive,inactive,inactive
CC(C)[C@@H]1CC[C@@H](C)C[C@H]1OC(=O)c1ccccc1O,inactive,inactive,inactive,–,inactive,inactive,inactive,–,–,inactive
O=C(O)c1ccc(NC(=O)[C@H](Cc2ccc(O)cc2)NC(=O)c2ccccc2)cc1,inactive,inactive,inactive,–,inactive,inactive,inactive,–,–,inactive
CCCc1nc(C(C)(C)O)c(C(=O)OCc2oc(=O)oc2C)n1Cc1ccc(-c2ccccc2-c2nn[nH]n2)cc1,inactive,–,inactive,inactive,inactive,inactive,inactive,–,–,inactive
C/C1=C2N=C(/C=C3N=C(/C(C)=C4\[N-]C(C(CC(N)=O)C4(C)CCC(=O)NCC(C)OP(=O)([O-])OC4C(CO)OC(n5cnc6cc(C)c(C)cc65)C4O)C4(C)N=C1C(CCC(N)=O)C4(C)CC(N)=O)C(CCC(N)=O)C\3(C)C)C(CCC(N)=O)C/2(C)CC(N)=O.[CH3-].[Co+3] (stereo not drawn),inactive,inactive,inactive,–,inactive,inactive,inactive,inactive,inactive,inactive
CCCCC[C@H](O)/C=C/[C@@H]1[C@H]2C/C(=C/CCCC(=O)O)O[C@H]2C[C@H]1O,inactive,inactive,inactive,–,inactive,inactive,inactive,–,–,inactive
C[C@H](O)[C@H](O)[C@H]1CNc2nc(N)[nH]c(=O)c2N1,inactive,12.6 µM (active),inactive,–,inactive,–,–,–,inactive,inactive
CC1(C)S[C@@H]2[C@H](NC(=O)[C@H](N)c3ccccc3)C(=O)N2[C@H]1C(=O)OCOC(=O)[C@@H]1N2C(=O)C[C@H]2S(=O)(=O)C1(C)C,inactive,inactive,inactive,–,inactive,inactive,inactive,–,–,inactive
